Rows were chosen to be rich in hits. Some 31% of all compounds tested hit in one or more screens of this group.
PLAP act = activates human placental alkaline phosphatase; P05187; purified PLAP enzyme, luminescent substrate read-out; active compounds read high; activation fold at 20 µM; 1.2% of 96,000 active; in the data active means activation fold above about 2
Target sequence (P05187 whole entry, looked up): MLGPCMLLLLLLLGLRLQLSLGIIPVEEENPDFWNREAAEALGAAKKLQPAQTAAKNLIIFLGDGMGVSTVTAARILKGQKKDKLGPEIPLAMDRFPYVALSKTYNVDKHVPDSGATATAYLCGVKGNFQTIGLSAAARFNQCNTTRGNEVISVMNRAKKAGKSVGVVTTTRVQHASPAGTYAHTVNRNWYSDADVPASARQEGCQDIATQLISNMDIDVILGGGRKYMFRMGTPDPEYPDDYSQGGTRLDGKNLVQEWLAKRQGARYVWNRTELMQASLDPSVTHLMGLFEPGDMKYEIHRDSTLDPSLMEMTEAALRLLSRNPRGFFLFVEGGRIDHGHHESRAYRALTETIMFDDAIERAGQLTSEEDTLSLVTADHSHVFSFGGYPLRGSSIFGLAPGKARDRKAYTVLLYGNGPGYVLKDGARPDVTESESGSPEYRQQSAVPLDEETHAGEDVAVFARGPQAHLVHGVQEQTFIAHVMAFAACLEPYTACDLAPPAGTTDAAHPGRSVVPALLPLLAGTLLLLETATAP
CYP2C19 inhib = human CYP2C19 inhibition; P33261; CYP2C19 Supersomes, luciferin-H EGE luminescence, 30 min; inhibition, % at 5 µM; 21% of 96,000 active; AID 778;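 active means CYP2C19 inhibition above a set limit at 5 µM in the primary screen, cut at about 50% in these data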;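 further: plate controls were negative control wells for no effect and 2.5 mM tranylcypromine positive control for full effect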
CYP2C9 activ = activators of human CYP2C9; P11712; recombinant CYP2C9, luciferin-H conversion, luminescence; active compounds read high; factor 1 = untreated enzyme, 0 = blocked; activation factor at 5 µM; 1.4% of 96,000 active;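 active means activation factor of 2 or more for CYP2C9 at a 5 µM dose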;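 further: 0 = sulfaphenazole-blocked wells and 1 = vehicle-only wells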
CYP2C19 act = cytochrome P450 2C19 (human) activation. 96,000 tested, under 10 active. activation factor at 5 µM. AID 1025. P33261. recombinant CYP2C19, luciferin-H EGE luminescence; active compounds read high; 0 = fully inhibited enzyme, 1 = untreated enzyme;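 active means activation factor of at least 2 at 5 µM in the primary screen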;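 further: 0 = wells with 2.5 mM tranylcypromine and 1 = vehicle-only wells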
CYP2C9 inhib = human CYP2C9 inhibition; CYP2C9 Supersomes, luciferin-H conversion, luminescence; 20% of 96,000 active; P11712; AID 777; inhibition, % at 5 µM;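 active means blocking of liver enzyme CYP2C9 beyond about 50% at 5 µM, limit read from the data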
* hit, by the source's call.

`CC(C)Cn1c2c(c(O)c(C(=O)Nc3ncccc3O)c1=O)CCCC2` gave PLAP act 1.1, CYP2C19 inhib 22, CYP2C9 activ 0.7, CYP2C19 act 0.8 and CYP2C9 inhib 31.
CC(C)OP(=O)(OC(C)C)C(NC(=O)c1ccc(Br)cc1)c1ccccc1 (stereo not given) was read as PLAP act 1, CYP2C19 inhib 50, CYP2C9 activ 0.6, CYP2C19 act 0.5 and CYP2C9 inhib 41.
For Cc1ccccc1Nc1nc(-c2sc(NC(=O)c3cccc(Cl)c3)nc2C)cs1 the results were PLAP act 1.2, CYP2C19 inhib 40, CYP2C9 activ 0.7, CYP2C19 act 0.6 and CYP2C9 inhib 32.
Screening O=C1CC(=Nc2ccccc2)NN1c1ccccc1 returned PLAP act 1.3, CYP2C19 inhib 36, CYP2C9 activ 0.2, CYP2C19 act 0.6 and CYP2C9 inhib 84*.
COc1ccc(Cl)cc1C(=O)Nc1ccc(NC(=O)c2ccco2)cc1 was read as PLAP act 0.9, CYP2C19 inhib 4, CYP2C9 activ 0.6, CYP2C19 act 1 and CYP2C9 inhib 38.
CCOC(=O)CCc1c(C)nc2c(c(C)nn2C(C)(C)C)c1C was read as PLAP act 1.4, CYP2C19 inhib 30, CYP2C9 activ 0.9, CYP2C19 act 0.7 and CYP2C9 inhib 14.
CCN(CC)S(=O)(=O)c1ccc2oc(C(=O)Nc3ccc(OC)cc3OC)c(C)c2c1 was read as PLAP act 1, CYP2C19 inhib 2, CYP2C9 activ 0.9, CYP2C19 act 1 and CYP2C9 inhib 12.
`Cc1cccc(NC(=O)c2ccccc2OCC(=O)N2CCOCC2)c1C` gave PLAP act 0.8, CYP2C19 inhib 10, CYP2C9 activ 1, CYP2C19 act 0.9 and CYP2C9 inhib -3.
CCN(CC)S(=O)(=O)c1ccc2c(c1)nc(SCn1nnc3ccccc3c1=O)n2CC was read as PLAP act 1.2, CYP2C19 inhib 20, CYP2C9 activ 0.3, CYP2C19 act 0.8 and CYP2C9 inhib 68*.
`CCOc1ccc(/C=N/O)cc1` gave PLAP act 0.8, CYP2C19 inhib 55*, CYP2C9 activ 0.9, CYP2C19 act 0.4 and CYP2C9 inhib 14.
Cc1ccc(S(=O)(=O)N2CCCC2C(=O)Oc2ccccc2)cc1 (stereo not given) was read as PLAP act 1.4, CYP2C19 inhib 75*, CYP2C9 activ 1.1, CYP2C19 act 0.2 and CYP2C9 inhib -10.
`O=C(O)CCCC(=O)NCCCCc1ccccc1` gave PLAP act 1.2, CYP2C19 inhib -2, CYP2C9 activ 1, CYP2C19 act 1 and CYP2C9 inhib 2.
O=C(NCCCN1CCCC1=O)c1ccc(OCc2ccccc2)cc1 was read as PLAP act 2.1*, CYP2C19 inhib 18, CYP2C9 activ 0.5, CYP2C19 act 0.8 and CYP2C9 inhib 47.
O=C(NCC1CCCO1)C1c2ccccc2C(=O)N1C1CCCCCC1 (stereo not given) was read as PLAP act 0.8, CYP2C19 inhib 8, CYP2C9 activ 1, CYP2C19 act 0.9 and CYP2C9 inhib 1.
For O=C(c1ccco1)N1CCN(C(c2ccccc2Cl)c2nnnn2Cc2cccs2)CC1 (stereo not given) the results were PLAP act 1.5, CYP2C19 inhib 89*, CYP2C9 activ 0.1, CYP2C19 act 0.1 and CYP2C9 inhib 92*.
`CC(C)CNC(=O)COc1ccc2c3c(c(=O)oc2c1)CCC3` gave PLAP act 1.1, CYP2C19 inhib 48, CYP2C9 activ 0.2, CYP2C19 act 0.5 and CYP2C9 inhib 76*.
For Cc1ccc(C(=O)c2cc(C)sc2NC(=O)CN2CCN(C(=O)c3ccco3)CC2)cc1 the results were PLAP act 1.4, CYP2C19 inhib 43, CYP2C9 activ 0.6, CYP2C19 act 0.6 and CYP2C9 inhib 43.
Cc1nn(-c2ccccc2)c(Cl)c1/C=N/Nc1ccc(S(=O)(=O)Nc2ccccc2C(=O)O)cc1[N+](=O)[O-] was read as PLAP act 1.1, CYP2C19 inhib 5, CYP2C9 activ 0.3, CYP2C19 act 1 and CYP2C9 inhib 69*.
Screening COc1ccc(N2CCN(Cc3oc(CO)cc(=O)c3O)CC2)cc1 returned PLAP act 1.5, CYP2C19 inhib -2, CYP2C9 activ 1, CYP2C19 act 1 and CYP2C9 inhib -5.
`O=C(Cn1c(N2CCN(c3ccccc3)CC2)nc2ccccc21)c1ccccc1` gave PLAP act 0.9, CYP2C19 inhib -12, CYP2C9 activ 1.1, CYP2C19 act 1.1 and CYP2C9 inhib -11.
`CCc1cc(/C(Cc2csc(C)n2)=N/O)c(O)cc1O` gave PLAP act 1, CYP2C19 inhib 56*, CYP2C9 activ 0.7, CYP2C19 act 0.4 and CYP2C9 inhib 31.
Screening CCC(=O)c1c[nH]c(C(=O)NCCCn2ccnc2)c1 returned PLAP act 1.1, CYP2C19 inhib 76*, CYP2C9 activ 0.2, CYP2C19 act 0.2 and CYP2C9 inhib 83*.
COc1ccccc1NC(=O)C1CCN(c2ncccn2)CC1 was read as PLAP act 1.1, CYP2C19 inhib 25, CYP2C9 activ 1.8, CYP2C19 act 0.8 and CYP2C9 inhib -75.
CCCCCCOc1cccc(N)c1 was read as PLAP act 1, CYP2C19 inhib 64*, CYP2C9 activ 0.6, CYP2C19 act 0.4 and CYP2C9 inhib 35.
Screening CCC(C)NC(=O)CSC1=Nc2ccccc2C2=NC(CC(=O)NCc3ccc(F)cc3)C(=O)N12 (stereo not given) returned PLAP act 1.2, CYP2C19 inhib -14, CYP2C9 activ 0.9, CYP2C19 act 1.1 and CYP2C9 inhib 6.
`COc1ccc(NC(=O)C2CCCN(c3c4c(nc5ncnn35)CCC4)C2)cc1` (stereo not given) gave PLAP act 1.8, CYP2C19 inhib 31, CYP2C9 activ 0.2, CYP2C19 act 0.7 and CYP2C9 inhib 80*.
Screening CCOC(=O)c1ccc(NC(=O)CNC(=O)C2CCCCC2)cc1 returned PLAP act 0.8, CYP2C19 inhib 27, CYP2C9 activ 0.5, CYP2C19 act 0.7 and CYP2C9 inhib 54*.
`Cc1cc(=O)oc2cc(OCC(O)CN3CCN(c4ccccc4)CC3)ccc12` (stereo not given) gave PLAP act 1.3, CYP2C19 inhib 13, CYP2C9 activ 0.9, CYP2C19 act 0.9 and CYP2C9 inhib 5.
Screening CCSc1nc(N2CCOCC2)c2c(c1C#N)CCCC2 returned PLAP act 0.9, CYP2C19 inhib 70*, CYP2C9 activ 0.1, CYP2C19 act 0.3 and CYP2C9 inhib 91*.
Screening Cc1cc(Cl)ccc1OCC(=O)NCCOc1nc(N2CCOCC2)nc(N2CCOCC2)n1 returned PLAP act 1.4, CYP2C19 inhib 19, CYP2C9 activ 0.8, CYP2C19 act 0.8 and CYP2C9 inhib 23.
Cc1cccc(NC(=O)NNC(=O)c2cc(-c3ccccc3Cl)nc3ccccc23)c1 was read as PLAP act 1.7, CYP2C19 inhib 38, CYP2C9 activ 0.4, CYP2C19 act 0.6 and CYP2C9 inhib 62*.
Screening CC(C)(C)NC(=O)CSc1nc2ccc(NC(=O)CSc3nnnn3Cc3ccccc3)cc2s1 returned PLAP act 1.4, CYP2C19 inhib 52*, CYP2C9 activ 0.5, CYP2C19 act 0.5 and CYP2C9 inhib 49.
